The record followed here is PubChem BioAssay (NCATS).

Results filed as inconclusive are left out. Calls of active or inactive are those of the source. Calls come from the whole dose curve.
% is set by controls: 0 for no effect and ±100 for the full control effect; potency is the fitted concentration of half-maximal effect.

The test can be described thus: Natriuretic polypeptide receptor (hNpr1) antagonism - Pilot counterscreen GloSensor control cell line (AID 1347045). To be noted: HEK293 cGMP GloSensor cells, SNP-stimulated luminescence, 20 min; series mostly up to 38.3 µM; activity change, negative = inhibition: at the top concentration. As for the experimental part:
F. Fan, B. F. Binkowski, B. L. Butler, P. F. Stecha, M. K. Lewis, K. V. Wood, Novel genetically encoded biosensors using firefly luciferase. ACS Chem Biol 3, 346-351 (2008).
PROTOCOL TABLE (as described by Inglese J, Shamu CE and Guy RK. 2007)
SEQUENCE No. (e.g., 1, 2, 3, etc.); […] (e.g., Cells, Incubation, Reagent, etc.); VALUE and DESCRIPTION.
1. Cells. Seed 1500 HEK293 cGMP-sensor cells per well in 4uL into Greiner 1536-well white/solid bottom high base, TC plates.
2. Incubation. Incubate plated cells at 37C in 5% CO2, 95% RH overnight.
3. Reagent. Add 1uL per well GloSensor reagent from Promega (2% final concentration) or CO2 independent media vehicle control to respective columns of Greiner 1536-well plates.
4. Incubation. Incubate plated cells at room temperature for 2 h, protect from light.
5. Compounds. Library compounds and DMSO vehicle control added at 23nL per well, transferred by Pin Tool.
6. Incubation. Incubate plated cells for 30 min. at room temperature, protect from light.
7. Detector. GloSensor baseline pre-read luminescence measured using CCD-based camera (Viewlux).
8. Compound. Add 1uL of sodium nitroprusside (SNP) to 50 uM final concentration to stimulate soluble guanylyl cyclase (GC) or CO2 independent media as vehicle control.
9. Incubation. Incubate treated cells at room temperature for 20 min., protect from light.
10. Detector. GloSensor post-SNP luminescence measured using CCD-based camera (Viewlux).
NOTES (numbers refer to Sequence numbers above; values are from representative experiments)
1. HEK293 cells expressing GIP/pGS-40F were grown to 85-95% confluence (48-72 h) in T175 culture flasks (CO2 independent media supplemented with 10% FBS, 1% Pen/Strep antibiotics, and 1 ug/mL puromycin). Trypsinize and harvest cells from T175 culture flasks and filter through 40 um cell strainer. Cells counted with Invitrogen Countess (30,000,000 - 50,000,000 cells/flask).
2. Cells incubated for 24 h. at 37C in 95% RH incubator with metal lid having gas-exchange holes.
3. Prepare GloSensor Reagent (Promega): Reconstitute GloSensor luciferase substrate by adding 8.2mL Hepes buffer to 250mg substrate, mix well, protect from light and stored at -80C. Prepare a fresh 12% GloSensor solution in CO2 independent supplemented plating media (see above). Mix well and store at ambient temperature, protected from light. 1uL 12% GloSensor Luciferase Reagent added (2% final concentration) to respective columns of 9 x 1536-well Greiner plate with BioRaptr, 1uL CO2 independent plating media added to respective columns as vehicle control with BioRaptr.
4. Cells incubated for 2 h. at ambient temperature, protected from light with metal lid having gas-exchange holes.
5. 23nL of LOPAC128 library compounds (7 plates) or DMSO vehicle control transferred to 9 Greiner white/solid bottom high base, TC plates in 7 interplate 1:5 titrations (see Yasgar, A. et al. 2008) with Pintool. Two of the 9 plates are DMSO-only in compound field at beginning and end of compound library-treated plates.
6. Cells incubated for 30-50 min. at ambient temperature protected from light with metal lid having gas-exchange holes.
7. Read GloSensor + Antagonist/Compound baseline Luminescence on the ViewLux [Exposure, 30 s; Gain, High; Speed, Slow; Binning, 2X]
8. SNP solution prepared at 500 mM (in H2O) stock concentration. From this a working dilution was prepared at 300 uM in CO2 Independent media. 1uL of 300 uM SNP (50 uM final concentration) or CO2 Independent media vehicle control dispensed into respective columns of 9 x Greiner 1536-well white/solid bottom, tissue culture plates with BioRaptr.
9. Cells incubated for 20 min. at ambient temperature, protected from light with metal lid having gas-exchange holes.
10. Read final luminescence on the ViewLux. [Exposure, 30 s; Gain, High; Speed, Slow; Binning, 2X.]
[…]
Background: The purpose of a counterscreen is to sort out artefacts and off-target activity.
As for `CCCn1c(=O)c2[nH]c(-c3ccc(S(=O)(=O)O)cc3)nc2n(CCC)c1=O`, the “activity change, negative = inhibition” value was -1.79% (inactive).
Consider `NC1CCN(O)C1=O` (stereo not given), for which the “activity change, negative = inhibition” value was 7.17% (inactive).
Still for that read-out and setting: as for `Cn1c(=O)[nH]c2ncn(C)c2c1=O`, the figure is -10.6% (inactive); as for `NC(=O)c1cc[n+](CC2=C(C(=O)O)N3C(=O)[C@@H](NC(=O)[C@@H](c4ccccc4)S(=O)(=O)[O-])[C@H]3SC2)cc1`, -3.15% (inactive); as for `OC[C@H]1O[C@@H](n2cnc3cncnc32)[C@H](O)[C@@H]1O`, -1.63% (inactive).
The same measure, in the same setting: as for `CC(C)C[C@H](NC(=O)C1OC1C(=O)O)C(=O)NCCCCN=C(N)N` (stereo not given in full), the figure is -1.89% (inactive); as for `C=CC1(C)CC(=O)C2(O)C(C)(O1)C(OC(C)=O)C(O)C1C(C)(C)CCC(O)C12C` (stereo not given), 25.9% (inactive); as for `CC[N+](CC)(CC)CC(=O)Nc1c(C)cccc1C`, -0.031% (inactive).
For the molecule `CCCn1c(=O)c2c(ncn2C)n(CCC)c1=O`, the “activity change, negative = inhibition” value was 32.4% (inactive).
Take `OC[C@H]1O[C@H](n2cnc3c(N[C@H]4CCC[C@@H]4O)ncnc32)[C@H](O)[C@@H]1O`: the “activity change, negative = inhibition” value was -3.76% (inactive).
As to `COc1cc(C(O)CO)ccc1O` (stereo not given), the “activity change, negative = inhibition” value is 2.82% (inactive).
With `NS(=O)(=O)c1cccc2c1c([N+](=O)[O-])cc1nc(O)c(O)nc12`, the “activity change, negative = inhibition” value was 0.688% (inactive).
Regarding `NC(N)=NC(N)=Nc1ccccc1`, the “activity change, negative = inhibition” value was 6.59% (inactive).
Still for that read-out and setting: as for `COc1cccc(OC)c1OCCNCC1CSc2ccccc2O1` (stereo not given), the figure is -0.199% (inactive).
With `[Li+]`, the “activity change, negative = inhibition” value was 7.57% (inactive).
`C#CC(N)CCC(=O)O` (stereo not given): the “activity change, negative = inhibition” value was 4.01% (inactive).
Regarding `CN(C)C(=O)/N=N/C(=O)N(C)C`, the “activity change, negative = inhibition” value is 27.6% (inactive).
For the molecule `CCCOC(=O)c1c(-c2ccccc2)nc(CC)c(C(=O)SCC)c1CCC`, the “activity change, negative = inhibition” value was 1.81% (inactive).
As to `Cc1cc2c(cc1Cl)N(C(=O)Nc1ccnc3ccccc13)CC2`, the “activity change, negative = inhibition” value is -19.7% (inactive).
Consider `Cn1c(=O)c2[nH]c(-c3ccc(S(=O)(=O)O)cc3)nc2n(C)c1=O`, for which the “activity change, negative = inhibition” value was -2.16% (inactive).
On the same count and under the same terms, as for `CC(N)(Cc1ccc(O)cc1)C(=O)O` (stereo not given), the figure is 0.415% (inactive); as for `C/C(=C\c1ccc(C(=O)O)cc1)c1ccc2c(c1)C(C)(C)CCC2(C)C`, -2.54% (inactive); as for `COc1ccc(CCN(C)CCc2ccc(OC)c(OC)c2)cc1OC`, -2.76% (inactive).
For the molecule `CCN(CC)CCOC(=O)c1cc(Cl)c(N)cc1OC`, the “activity change, negative = inhibition” value is 11.3% (inactive).
As to `NC(=O)CNCCC(c1ccccc1)c1ccccc1`, the “activity change, negative = inhibition” value is 0.947% (inactive).
As to `CC(C)NCC(O)COc1ccc(CC(N)=O)cc1` (stereo not given), the “activity change, negative = inhibition” value was -3.16% (inactive).
`N#Cc1cc([N+](=O)[O-])c2sc(C(N)=O)[n+]([O-])c2c1`: the Potency is 14.7 µM (active).
For `N[C@H](C(=O)O)[C@H]1C[C@@H]1C(=O)O`, the “activity change, negative = inhibition” value was 8.57% (inactive).
Same read-out and setting: the result for `N[C@H](C(=O)O)[C@H](Cc1ccccc1)C(=O)O` reads -0.18% (inactive); that for `NCCS(=O)O`, 0.727% (inactive); that for `Nc1ncnc2c1nc(Br)n2C1OC2COP(=O)(O)O[C@@H]2C1O` (stereo not given in full), 9.22% (inactive).
Same read-out and setting: as for `Oc1cc2c(cc1O)C(c1ccccc1)CNCC2` (stereo not given), the figure is 9.34% (inactive).
`CCSC(=N)N`: the “activity change, negative = inhibition” value is -0.817% (inactive).
Still for that read-out and setting: the result for `O=C(O)[C@H]1NCCC[C@H]1C(=O)O` reads 6.04% (inactive); that for `COc1ccccc1N1CCN(CCCCN2C(=O)c3ccccc3C2=O)CC1`, -2.41% (inactive).
On to `COc1ccccc1N1CCN(CCCNc2c(C)c(=O)n(C)c(=O)n2C)CC1`, for which the “activity change, negative = inhibition” value was -0.328% (inactive).
On to `C=C1C[C@@]23CC[C@H]4[C@@](C)(CCC[C@@]4(C)C(=O)O)[C@@H]2CC[C@]1(O)C3`, for which the “activity change, negative = inhibition” value is -2.14% (inactive).
For the molecule `C[C@H]1CC2C3CCC4=CC(=O)C=C[C@]4(C)[C@@]3(Cl)[C@@H](O)C[C@]2(C)[C@@]1(O)C(=O)CO` (stereo not given in full), the “activity change, negative = inhibition” value was 4.45% (inactive).
On to `O=C(O)c1cc2cc(F)ccc2[nH]1`, for which the “activity change, negative = inhibition” value was 3.24% (inactive).
`COc1cc([C@@H]2c3cc4c(cc3[C@H](O)C3COC(=O)[C@@H]32)OCO4)cc(OC)c1OC` (stereo not given in full): the “activity change, negative = inhibition” value was 16.4% (inactive).
